This note sets out measurements from PubChem BioAssay (NCI).

This is part of a sample that, as a whole, favours compounds with a hit. Of some 83,000 tested, about 20% had one in any assay.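 Method: cells in 96-well plates; compound added at one concentration; 48 h incubation; percent growth measured; values under 10 scored active.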 A number with no mark means an inactive call. The source made the active and inactive calls.

This test has as its system OVCAR-5 ovarian. The test can be described thus: NCI-60 one-dose screen, 48 h (100 = growth as untreated, 0 = no growth, -100 = all killed). To be noted: 10 µM unless noted.
With `O=S(=O)(Nc1ccc(I)c(Cl)c1)c1ccc(-c2cnc(C3CC3)o2)cc1`, the growth is 45.2%.

For `O=S(=O)(Nc1ccc2c(c1)OC(F)(F)O2)c1ccc(-c2cnc(C3CC3)o2)cc1`, the growth was 73.2%.

Regarding `O=C(CN1CCN(c2cc(=O)n(-c3ccccc3)c3ccccc23)CC1)Nc1ccc([N+](=O)[O-])cc1`, the growth was 98.7%.

For the molecule `CN(c1ccc(Cl)cc1)S(=O)(=O)c1ccc(-c2cnc(C3CC3)o2)cc1`, the growth was 38.3%.

As for `O=C(/C=C/c1cn(-c2ccccc2)nc1-c1ccc(Cl)cc1)c1cc2ccccc2oc1=O`, the growth was 98%.

With `O=C1C[C@@H](c2ccccc2)Oc2c(Cc3ccccc3O)c(O)c(Cc3cc(Cc4cc(Cc5ccccc5O)ccc4O)ccc3O)c(O)c21`, the growth was 107%.

For the molecule `CCC(CC)N1C(=O)/C(=c2\sc3n(c2=O)C2C(NN=3)N(CC)C(=O)N2CC)c2ccccc21` (stereo not drawn), the growth is 29.8%.

Take `COC(=O)Nc1ccc(-c2nc(-c3cccc(O)c3)c(-c3ccnc(Br)c3)[nH]2)cc1`: the growth is 92.9%.

Regarding `CC(=O)Nc1ccc(NC(=O)Nc2cccc(-c3nc(-c4ccc(NC(=O)c5cccs5)cc4Cl)no3)c2)cc1C(F)(F)F`, the growth was -37.9% (active).

With `O=S(=O)(Nc1cc(Cl)cc(Cl)c1)c1ccc(-c2cnc(C3CC3)o2)cc1`, the growth is 45.6%.

Consider `CC(=O)Nc1ccc(NC(=O)Nc2cccc(-c3nc(-c4ccc(NC(=O)c5cccnc5)cc4Cl)no3)c2)cc1C(F)(F)F`, for which the growth was -49.4% (active).

`O=C(Nc1cccc(-c2nc(-c3ccc(NC(=O)c4cccs4)cc3Cl)no2)c1)Nc1ccc(NC(=O)C2CC2)c(C(F)(F)F)c1`: the growth was -14.6% (active).

`CN1C(=O)N(C)C2Nn3c(s/c(=C\c4ccccn4)c3=O)=NC21` (stereo not drawn): the growth was 104%.
